Inconclusive results are not listed. Unmarked numbers belong to inactive results. Calls come from the whole dose curve; as a rule, active = well fitted cell-killing curve with a large enough effect in the repeat runs; inconclusive = weak or mixed curves, or effect the other way; inactive = flat fitted curve, though single readings scatter.
Assay: qHTS RealTime-Glo MT Cell Viability Assay in HEK293 cells - 24 hour (AID 1224886); note: top concentration of the series differs between compounds; nearly all actives have a fitted effect of over 50% in size
Details: RealTime-Glo luminescence; series mostly up to 76.8 µM; activity change, negative = cytotoxicity: at the top concentration
Excerpt: National Center for Advancing Translational Sciences [NCATS]
NIH Chemical Genomics Center [NCGC]
U.S. Environmental Protection Agency [EPA]
National Institutes of Environmental Health Sciences [NIEHS]
National Toxicology Program [NTP]
U.S. Food and Drug Administration [FDA]
Measure of cell viability is critical in the cell-base assay. Analysis of cell viability is necessary for the characterization of cell responses to cytotoxic drugs and environmental stress. A RealTime-Glo MT Cell Viability Assay to monitor cell viability in real time of continues cell culture during 40 hours of compound treatment was used to screen Tox21 10K library compounds in Hek293 cells. The RealTime-Glo MT Cell Viability Assay is a nonlytic, homogeneous, bioluminescent method to measure cell viability in real time using a simple, plate-based method. The assay involves adding NanoLuc luciferase and a cell-permeant prosubstrate to cells in culture. Viable cells reduce the proprietary prosubstrate to generate a substrate for NanoLuc luciferase. This substrate diffuses from cells into the surrounding culture medium, where it is rapidly used by the NanoLuc Enzyme to produce a luminescent signal. The signal correlates with the number of viable cells, making the assay well suited for cytotoxicity studies.
Tox21 Assay Protocol Summary:
The mixture of Hek293 cell suspension and reagents were dispensed at 600cells/6 ul/well in 1536-well tissue culture treated black solid bottom plates using a Multidrop dispenser. After the assay plates were incubated at a 37 C/5% CO2 incubator for 5 hours, 23 nL of compounds dissolved in DMSO, positive and negative controls was transferred to the assay plate by a pintool work station. The plates were incubated at 37 C for 40 hours. The luminescence intensity were measured at 0h, 8h, 16h, 24h, 32h and 40h time points using ViewLux plate reader during compound treatment.
% is set by controls: 0 for no effect and ±100 for the full control effect.

Row | SMILES | activity change, negative = cytotoxicity
1 | C[Si]1(C)N[Si](C)(C)N[Si](C)(C)N1 | 11.6%
2 | O=C(O)C(=O)Nc1cccc(-c2nn[nH]n2)c1 | 0.516% [at 35.3 µM]
3 | Cc1ccccc1C | 14.1%
4 | CCCCC(C)C(=O)O (stereo not given) | -1.71%
5 | O=C(O)c1ccc(OCCN2CCCCC2)cc1 | 6.98% [at 35.3 µM]
6 | COc1cc2c3cc1Oc1cc(ccc1O)C[C@@H]1c4c(cc(OC)c(O)c4Oc4ccc(cc4)C[C@@H]3N(C)CC2)CC[N+]1(C)C | 0.467% [at 35.3 µM]
7 | O=S(=O)(O)CCO | -11.3%
8 | C=CCCCCCCCCCCC | 4.16% [at 6.97 µM]
9 | CC(=O)OC(C)(C)Cc1ccccc1 | 1.13%
10 | CCN1CN(CC)CN(CC)C1 | 12.5%
11 | CC(C)C(=O)Nc1cccc(C(F)(F)F)c1 | -5.68% [at 35.3 µM]
12 | Cc1nc(C)nc(N2C[C@@H](C)N(c3ccnc([C@@H](C)O)n3)[C@@H](C)C2)n1 | 6.04% [at 35.3 µM]
13 | Nc1ccc(S(=O)(=O)NC(=O)c2ccccc2)cc1 | 7.35% [at 35.3 µM]
14 | CCC(C)(C)C1CCC(=O)CC1 | 12.3%
15 | CCC(O)C(C)(C)C (stereo not given) | 0.437%
16 | CO[Si](CCCCl)(OC)OC | 22%
17 | C=C(C)[C@@H]1CC[C@@H](C)C[C@@H]1O | 2.36%
18 | Cc1ccc(C(=O)C(=O)O)cc1C | 3.69% [at 35.3 µM]
19 | CO/N=C(/C(=O)N[C@@H]1C(=O)N2C(C(=O)O)=C(Cn3nnc(C)n3)CS[C@H]12)c1csc(N)n1 | -0.771% [at 35.3 µM]
20 | CCNC(=O)NCCCOc1cccc(CN2CCCCC2)c1 | -5.22% [at 35.3 µM]

Row | SMILES | activity change, negative = cytotoxicity
21 | CNC(=O)NC | 2.93%
22 | O=C(Oc1ccccc1C(=O)O)c1ccccc1O | 3.99% [at 35.3 µM]
23 | CCCCCCCCCOCC1CO1 (stereo not given) | -18.4%
24 | C=C[Si](C)(C)O[Si](C)(C)C=C | -0.825%
25 | CCOC(=O)OCC/C(SC(=O)OCC)=C(\C)N(C=O)Cc1cnc(C)nc1N | 0.348% [at 35.3 µM]
26 | CNCc1ccccc1 | -1.03% [at 35.3 µM]
27 | O=S1(=O)CCCC1 | 14.6%
28 | CC(C)(CO)[C@@H](O)C(=O)NCCCO | 0.508% [at 35.3 µM]
29 | COC(=O)CCC(=O)O | 15.2%
30 | C1=C\CC/C=C\CC/1 | 15%
31 | Cc1ccc(S(=O)(=O)NC(=O)NC2CCCCCCC2)cc1 | 1.79% [at 35.3 µM]
32 | Cc1ccccc1N1CCN(CCc2nnc3n2CCCC3)CC1 | -6.56% [at 35.3 µM]
33 | CC(C)COC(=O)CCCCC(=O)OCC(C)C | -9.3%
34 | Cc1ccccc1C(=O)N1CC/C(=N\OS(=O)(=O)O)c2ccc(Cl)cc21 | -3.38% [at 35.3 µM]
35 | CCCCCCCCCCCCCCCCI | -7.78% [at 15.8 µM]
36 | CC(=O)OC[C@H]1O[C@@H](OC(C)=O)[C@H](OC(C)=O)[C@@H]1OC(C)=O | 2.13% [at 35.3 µM]
37 | CCCCC/C=C/CC(=O)OC | 1.32%
38 | CC(=O)c1ccc2c(c1)CCCC2 | -8.86%
39 | CCC(CO)CO | 4.9%
40 | CN[C@@H]1[C@H](O)[C@H](NC)[C@H]2O[C@@]3(O)C(=O)C[C@@H](C)O[C@H]3O[C@@H]2[C@H]1O | 0.821% [at 35.3 µM]

Source: PubChem BioAssay (Tox21)
